Laboratory results as given in PubChem BioAssay AID1159580 (chemical genetic matrix, 2015).
In all, about 5,500 compounds went through this assay and about 2,000 (36%) were called active. Not shown: some 18% with an inconclusive outcome. Rule as the data show it: active = normalized growth mostly below about 0.91 (no sharp cut-off); inconclusive = no clear call, values can overlap the other calls; inactive = mostly above about 0.92. This is one part of the list.

Test: chemical genetic growth profiling, strain panel (AID 1159580);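 also: tested at 20 µM; growth read once vehicle control cultures reached saturation at 30 °C; 1 = growth at the plate median or of vehicle wells; lower values mean less growth of the strain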
Conditions: growth OD
[1] = S. cerevisiae deletion strains, locus YAL013W, strain DEP1, active compounds read low
[2] = S. cerevisiae deletion strains, locus YBR229C, strain ROT2, active compounds read low
[3] = S. cerevisiae deletion strains, locus YCL061C, strain MRC1, active compounds read low
[4] = S. cerevisiae deletion strains, locus YDL101C, strain DUN1, active compounds read low
[5] = S. cerevisiae deletion strains, locus YDR150W, strain NUM1, active compounds read low
[6] = S. cerevisiae deletion strains, locus YEL061C, strain CIN8, active compounds read low
[7] = S. cerevisiae deletion strains, locus YGR078C, strain PAC10, active compounds read low
[8] = S. cerevisiae deletion strains, locus YHR030C, strain SLT2, active compounds read low
[9] = S. cerevisiae deletion strains, locus YHR087W, strain rtc3, active compounds read low
[10] = S. cerevisiae deletion strains, locus YJL187C, strain SWE1, active compounds read low
[11] = S. cerevisiae deletion strains, locus YJR043C, strain POL32, active compounds read low
[12] = S. cerevisiae deletion strains, locus YJR075W, strain HOC1, active compounds read low
[13] = S. cerevisiae deletion strains, locus YKL190W, strain CNB1, active compounds read low
[14] = S. cerevisiae deletion strains, locus YLR039C, strain RIC1, active compounds read low
[15] = S. cerevisiae deletion strains, locus YLR058C, strain SHM2 (second series), active compounds read low
[16] = S. cerevisiae deletion strains, locus YLR085C, strain ARP6, active compounds read low
[17] = S. cerevisiae deletion strains, locus YLR262C, strain YPT6, active compounds read low
[18] = S. cerevisiae deletion strains, locus YML094W, strain GIM5, active compounds read low
[19] = S. cerevisiae deletion strains, locus YMR219W, strain ESC1, active compounds read low
[20] = S. cerevisiae deletion strains, locus YMR263W, strain SAP30, active compounds read low
[21] = S. cerevisiae deletion strains, locus YNL128W, strain TEP1, active compounds read low
[22] = S. cerevisiae deletion strains, locus YNL153C, strain GIM3, active compounds read low
[23] = S. cerevisiae deletion strains, locus YNL298W, strain CLA4 (second series), active compounds read low
[24] = S. cerevisiae deletion strains, locus YNL322C, strain KRE1, active compounds read low
[25] = S. cerevisiae deletion strains, locus YNR030W, strain Alg12, active compounds read low
[26] = S. cerevisiae deletion strains, locus YOL006C, strain TOP1, active compounds read low
[27] = S. cerevisiae deletion strains, locus YPL055C, strain LGE1, active compounds read low
[28] = S. cerevisiae deletion strains, locus YPL241C, strain CIN2, active compounds read low
[29] = S. cerevisiae deletion strains, locus YPR135W, strain CTF4, active compounds read low

Measured: normalized growth

CN1CNc2c(c(=O)n(C)c(=O)n2C)C1
inactive: [1] 0.994 | [2] 0.999 | [3] 0.998 | [4] 0.974 | [5] 0.998 | [6] 0.996 | [7] 0.988 | [8] 1.04 | [9] 0.988 | [10] 1.01 | [11] 0.998 | [12] 1.02 | [13] 1.01 | [14] 1.03 | [15] 1 | [16] 0.979 | [17] 1.01 | [18] 0.974 | [19] 0.998 | [20] 1 | [21] 1 | [22] 0.983 | [23] 1.01 | [24] 0.998 | [25] 1 | [26] 1.02 | [27] 0.953 | [28] 1.07 | [29] 1.01 | S. cerevisiae strains, strain wild type, active compounds read low 1

O=C(N/N=C\c1ccccc1Cl)N/N=C\c1ccccc1Cl
active: [1] 0.898 | [6] 0.834 | [8] 0.363 | [14] 0.753 | [16] 0.458 | [18] 0.773 | [20] 0.909 | [23] 0.588 | [25] 0.69 | [27] 0.765 | [28] 0.707 | [29] 0.553
inactive: [2] 0.989 | [3] 1 | [4] 0.992 | [5] 0.88 | [7] 1 | [9] 0.989 | [10] 0.987 | [11] 0.945 | [12] 0.988 | [15] 1 | [17] 0.871 | [19] 1 | [21] 0.976 | [22] 0.996 | [24] 0.977 | [26] 0.769

O=C(N/N=C\c1ccccc1Cl)c1cccnc1
inactive: [1] 1.02 | [2] 1 | [4] 0.971 | S. cerevisiae deletion strains, locus YDL134C, strain PPH21, active compounds read low 1.01 | [5] 0.932 | [6] 1.03 | [7] 1 | S. cerevisiae deletion strains, locus YGR229C, strain SMI1, active compounds read low 1.01 | [8] 0.987 | [9] 1.01 | [10] 0.996 | [11] 0.995 | [12] 0.99 | [13] 1.01 | [14] 1.03 | [15] 1.01 | [16] 0.97 | [17] 1.01 | [18] 1 | [19] 1 | [20] 0.945 | [22] 1 | [23] 1 | [24] 1 | [25] 1.01 | [26] 1.03 | [27] 0.886 | [28] 0.996 | [29] 1
